Among the data in PubChem BioAssay (Tox21) are Potency and activity change, negative = cytotoxicity values, retold here.

Records with an inconclusive call do not appear. Where a call stands in place of a potency, no number is given. Values without a mark were called inactive. Activity calls are given as the source filed them. Calls follow the shape of the dose curve; as a rule, active = well fitted cell-killing curve with a large enough effect in the repeat runs; inconclusive = weak or mixed curves, or effect the other way; inactive = no such curve, though single readings can be large or run the other way.
Potency is read from the fitted curve at half-maximal effect.

This experiment is described as follows: qHTS assay for small molecule activators of the heat shock response signaling pathway - cell viability counter screen (AID 743209). Also: nearly all actives have a fitted effect of over 50% in size. Particulars: HSE-bla HeLa viability, CellTiter-Glo luminescence, 5 h; series mostly up to 62.6 µM. The text has this: U.S. Tox21 Program National Center for Advancing Translational Sciences [NCATS] NIH Chemical Genomics Center [NCGC] U.S. Environmental Protection Agency [EPA] National Institutes of Environmental Health Sciences [NIEHS] National Toxicology Program [NTP] U.S. Food and Drug Administration [FDA] Tox21 Assay Overview: Various chemicals, environmental and physiological stress conditions may lead to the activation of heat shock response/ unfolded protein response (HSR/UPR). There are three heat shock transcription factors (HSFs) (HSF-1, -2, and -4) mediating transcriptional regulation of the human HSR. To identify the compounds that activate HSR signaling, HSE-bla HeLa cell line (Invitrogen, Carlsbad, CA, USA) containing a beta-lactamase reporter gene under the control of the heat shock response elements was used to screen Tox21 10K compound library. The cytotoxicity of the Tox21 compound library against the HSE-bla HeLa cell line was tested in parallel by measuring the cell viability using CellTiter-Glo assay (Promega, Madison, WI) in the same wells.
Tox21 Assay Protocol Summary: The CellSensor HSE-bla HeLa cells (Invitrogen, Carlsbad, CA, USA) were dispensed at 1500 cells/6uL/well into 1536-well black wall/clear bottom plates using a Multidrop combi (Thermo Fisher Scientific, Waltham, MA) dispenser. After the assay plates were incubated at 37 C and 5% CO2 overnight, 23 nL of compounds dissolved in DMSO, positive controls or DMSO only was transferred to the assay plate by a Pintool station (Kalypsys, San Diego, CA). The plates were incubated at 37 C for 5 h. After 1 uL of LiveBLAzerTM B/G FRET substrate was added using a Flying Reagent Dispenser (FRD, Beckman Coulter, Indianapolis, IN, USA), the plates were incubated at room temperature for 2.5 h, and fluorescence intensity was measured by an Envision plate reader (PerkinElmer, Shelton, CT). For cell viability readout that measures cytotoxicity, 3 ul/well of CellTiter-Glo reagent was added into the assay plates using a FRD. After 30 min incubation at room temperature, the luminescence intensity in the plates was measured using a ViewLux (PerkinElmer) plate reader.
With `CCCCCCCCCOC(=O)c1ccccc1C(=O)OCCCCCCCCC`, the Potency entry is “inactive”.
Still for that read-out and setting: as for `COc1cc(/C=C/C(N)=O)cc(OC)c1OC`, the entry is “inactive”; as for `Cc1ccnc(N)c1`, “inactive”; as for `COC(=O)CCCCC(CCSS/C(CCO)=C(\C)N(C=O)Cc1cnc(C)nc1N)SC(C)=O` (stereo not given), “inactive”.
Consider `CC1(C)CC(OC(=O)CCCCCCCCC(=O)OC2CC(C)(C)NC(C)(C)C2)CC(C)(C)N1`, for which the Potency entry is “inactive”.
Same read-out and setting: as for `CCNC(=O)NCc1cccc(Cl)c1`, the entry is “inactive”.
The same measure, in the same setting: as for `COS(=O)(=O)O`, the entry is “inactive”.
The same measure, in the same setting: to `CCN1CCCC1CN` (stereo not given) belongs “inactive”.
Consider `O=C(Cn1ccnc1[N+](=O)[O-])NCc1ccccc1`, for which the Potency entry is “inactive”.
Same read-out and setting: as for `O=NN(CCCl)C(=O)NC1CCCCC1`, the entry is “inactive”; as for `OCCN1CCOCC1`, “inactive”.
On the same count and under the same terms, to `CCCCCC(C)O` (stereo not given) belongs “inactive”; to `COC(=O)/C=C\C(=O)O`, “inactive”.
For `N[C@@H](Cc1ccc(O)cc1)C(=O)O`, the activity change, negative = cytotoxicity was -1.43% [at 13.2 µM].
With `C=C(C)[C@@H]1CC=C(C)CC1`, the Potency entry is “inactive”.
The same measure, in the same setting: to `CC(C)[C@H]1CC[C@H](C)C[C@@H]1O` belongs “inactive”; to `CCCCCCCCCCOC(C)=O`, “inactive”.
Still for that read-out and setting: to `CN(C)CCOC(=O)C(c1ccccc1)C1(O)CCCC1` (stereo not given) belongs “inactive”; to `O=C1NC(c2ccccc2)(c2ccccc2)C(=O)N1COP(=O)(O)O`, “inactive”.
The same measure, in the same setting: as for `OC[C@@H](O)C(O)[C@@H](O)CO` (stereo not given in full), the entry is “inactive”; as for `CC1(C)Oc2ccc(C#N)cc2[C@@H](N2CCCC2=O)[C@@H]1O`, “inactive”.
Turning to `COC(=O)c1ccccc1C(=O)O`, the Potency result was “inactive”.
The same measure, in the same setting: to `CC1(C)Cc2cccc(N)c2O1` belongs “inactive”.
Still for that read-out and setting: as for `C=CCCCCCCCC`, the entry is “inactive”; as for `C=CC(=O)OCC1CCCO1` (stereo not given), “inactive”; as for `O=C(O)CSCC(=O)NC1CCSC1=O` (stereo not given), “inactive”.
As to `CCCC(=O)OCCC(C)CCC=C(C)C` (stereo not given), the Potency is 49 µM (active).
Still for that read-out and setting: as for `CC(=O)O[Si](C)(OC(C)=O)OC(C)=O`, the entry is “inactive”; as for `CCCCCc1cccc(=O)o1`, “inactive”; as for `C/C(=C1\CCOC(=O)S1)N(C=O)Cc1cnc(C)nc1N`, “inactive”.
Same read-out and setting: to `O=C(CCCl)NCCc1ccccc1` belongs “inactive”; to `CC(=O)Nc1ccc(OC(=O)c2ccccc2OC(C)=O)cc1`, “inactive”.
Same read-out and setting: to `C=CC(=O)CCCCC` belongs “inactive”; to `CO[Si](CCCn1c(=O)n(CCC[Si](OC)(OC)OC)c(=O)n(CCC[Si](OC)(OC)OC)c1=O)(OC)OC`, “inactive”; to `CNCCS(=O)(=O)O`, “inactive”.
Take `CCCCCCCCCCCCCBr`: the Potency entry is “inactive”.
Take `O=[N+]([O-])c1c(Cl)cc(Cl)cc1Cl`: the Potency result was “inactive”.
On the same count and under the same terms, to `CO/N=C(/C(=O)N[C@@H]1C(=O)N2C(C(=O)[O-])=C(C[n+]3ccn4ncccc43)CS[C@H]12)c1nsc(N)n1` belongs “inactive”; to `CC(C)C1OCCN1CCOC(=O)NCCCCCCNC(=O)OCCN1CCOC1C(C)C` (stereo not given), “inactive”.
For `C=CCN1C[C@H](C(=O)N(CCCN(C)C)C(=O)NCC)C[C@@H]2c3cccc4[nH]cc(c34)C[C@H]21`, the Potency result was “inactive”.
